Screening data (PubChem BioAssay)
BAZ2B block = blocks human BAZ2B; Q9UIF8; AlphaScreen BAZ2B-H3K14Ac peptide displacement; Potency, µM (series often up to 114 µM), inactives show top-dose activity change, negative = inhibition, actives largely listed as inhibitors; 4.4% of 360,000 active; AID 504333; further: potency means the concentration at half of the fitted maximal effect; on the % scale 0 is the no-effect control and ±100 the full control effect; nearly all actives have a fitted effect of over 60% in size
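AlphaScreen displacement of biotin-H3(5-23)K14Ac peptide (50 nM final) from BAZ2B (50 nM final) in PBS pH 7.4, 0.01% Tween-20; complex preformed 30 min RT, then compounds (top 110 uM) 30 min RT, beads 20 min dark.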
KDM4E inh = JMJD2E (human) inhibition; B2RXH2; JMJD2E catalytic domain, FDH-coupled NADH fluorescence (FDH is formaldehyde dehydrogenase); Potency, µM (highest dose often 57.1 µM), without a hit: at the top dose activity change, negative = inhibition, usual class: inhibitors; 1.6% of 230,000 active; AID 2147; active means well fitted inhibition curve with a large enough effect, not every such curve was filed as active; inconclusive means small, poorly fitted or top-dose-only effect, or another doubt; inactive means no such curve, though single readings can be large or run the other way;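 further: potency means the concentration at half of the fitted maximal effect; 0% = wells with enzyme and -100% = buffer wells without enzyme; nearly all actives have a fitted effect of over 50% in size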
HP1b chromo inh = inhibitors of HP1-beta chromodomain binding to methylated histone tails. P83916. AlphaScreen HP1-beta / biotin-H3K9me3 peptide binding. Potency, µM (titrated, usually from 114 µM), inactives show at the highest dose activity change, negative = inhibition, usual class: inhibitors. 0.56% of 390,000 active. AID 540317; further: potency means the concentration at half of the fitted maximal effect; nearly all actives have a fitted effect of over 70% in size
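HP1-beta protein (50 nM final) preincubated 30 min at room temperature with biotinylated H3(1-18)K9me3 peptide (50 nM) in PBS pH 7.4, 0.01% Tween-20, then compound added for 30 min. AlphaScreen streptavidin donor/nickel chelate acceptor beads (10 ug/mL final), 30 min dark, luminescence read.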
JMJD2A Tudor inh = JMJD2A Tudor domain (human) inhibition; Potency, µM (top dose mostly 114 µM), without a hit: at the highest dose activity change, negative = inhibition, most hits filed as inhibitors; AlphaScreen JMJD2A-Tudor / H3K4me3 peptide binding; O75164; 4.4% of 390,000 active; AID 504339; further: potency means the concentration at half of the fitted maximal effect; on the % scale 0 is the no-effect control and ±100 the full control effect; nearly all actives have a fitted effect of over 50% in size
PI5P4Ka inh = PI5P4K alpha (human) kinase inhibition | PI5P4Kalpha enzyme, ADP-Glo luminescence, 60 min; stronger effect = lower value | max response, % | 1.2% of 330,000 active | AID 652105; active means max response of -50% or lower; inconclusive means between -30% and -50%; inactive means -30% or higher; further: value at the top dose of about 77 µM; on the % scale 0 is the no-effect control and ±100 the full control effect
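Single end-point luminescence (ADP-Glo) quantified ADP from PI5P4Kalpha turnover; ATP 5 microM final, 1 h at RT, 0.1% CHAPS and 0.28 mM EGTA in HEPES pH 7.4.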
L3MBTL1 block = inhibitors of human L3MBTL1; Q9Y468; AlphaScreen L3MBTL1–H3K9me1 peptide binding; Potency, µM (series often up to 57.1 µM), without a hit: at the highest dose activity, negative = inhibition, most hits filed as inhibitors; 0.66% of 230,000 active; AID 485360; further: potency means the concentration at half of the fitted maximal effect; on the % scale 0 is the no-effect control and ±100 the full control effect; nearly all actives have a fitted effect of over 60% in size
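Read-out is AlphaScreen signal from streptavidin donor and nickel chelate acceptor beads (10 ug/mL final each) bridging L3MBTL1 (50 nM) and biotinylated K9-monomethylated H3(1-15) peptide (75 nM), after 30 min compound exposure at room temperature.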
An asterisk follows results filed as active; ? = inconclusive; / = not tested or not shown; ! = not confirmed by another sample; [ ] = another dose, or the depositor's remark. A selection: hits, their analogues and other compounds. The true share with any hit is near 5.7%. Unless noted, the call rests on the fitted dose curve; in most records, active means well fitted inhibition curve with a large enough effect; inconclusive means small, poorly fitted or top-dose-only effect; inactive means no such curve, though single readings can be large or run the other way.

SMILES | BAZ2B block | KDM4E inh | HP1b chromo inh | JMJD2A Tudor inh | PI5P4Ka inh | L3MBTL1 block
Cc1ccccc1S(=O)(=O)NC(=O)C1(C)CCN1C(=O)c1cccc2ccccc12 (stereo unspecified) | / | / | / | / | -2 | /
CCN(CC)C(=O)CC(c1ccc(N(C)C)cc1)c1c(O)cc(OC)cc1OC (stereo unspecified) | ? | 2% | -16% | 50µM* | 4 | /
COc1ccc(CCN(C)CCCOc2ccc(S(=O)(=O)c3[nH]c4ccccc4c3C(C)C)cc2)cc1OC | / | 25µM* | / | / | / | /
Cc1nn(-c2ccccc2)c(OC(=O)c2cccs2)c1S(=O)(=O)c1ccccc1 | -31% | 7% | 45% | -3% | -14 | 4%
COc1ccc([C@H]2Oc3cc(O)cc(O)c3C(=O)C2[C@@H]2C(=O)c3c(O)cc(O)cc3O[C@@H]2c2ccc(OC)cc2)cc1 (stereo partly specified) | -30% | -21% | -16% | ? | -58* | /
COc1ccc(N2CCN(C(=O)c3cccnc3SCc3cccc(Br)c3)CC2)cc1 | ? | 2% | ? | 22µM* | 0 | /
Cc1ccc(CN2CCC(N3CC(C)OC(C)C3)CC2)cc1 (stereo unspecified) | 56µM* | / | ? | 22µM* | -5 | /
Cc1noc(C)c1-c1ccc2ncnc(NCc3ccc(-c4ccccc4)cc3)c2c1 | / | / | / | -32% | / | /
CCc1[nH]c(=S)c(C#N)c2c1CCCC2 | -19% | -10% | ? | 14µM* | -52* | -12%
COc1ccc(S(=O)(=O)Nc2ccc(-n3cccc3)cc2)cc1 | 71µM* | ? | 45µM* | 56µM* | -17 | /
CCCc1nnc(NC(=O)Cc2coc3c(C)c(C)ccc23)s1 | 1% | / | 50% | 7% | / | /
CCC(C)c1ccc2oc(-c3ccc(NC(=O)c4ncn[nH]4)cc3)nc2c1 (stereo unspecified) | ? | ? | 11% | -8% | / | 3%
COCCn1c(C)cc(C2=NNC(=Nc3ccccc3F)SC2)c1C | ? | 25µM* | -24% | 89µM* | -23 | /
CCOC(=O)C1CCCN(C2CC(=O)N(c3ccc(C)c(C)c3)C2=O)C1 (stereo unspecified) | 1% | 1% | 30% | -10% | 1 | 22%
CCOC(=O)c1sc(N2C(=O)C(O)=C(C(=O)c3ccco3)C2c2ccco2)nc1C (stereo unspecified) | ? | / | ? | 16µM* | -9 | /
CCN1C(=NCc2cc(OC)c(OC)c(OC)c2)N[C@@H](c2ccccc2)[C@H](C(=O)OC)[C@H]1C | -3% | / | / | / | / | 5%
CNC[C@H](O)c1ccc(O)c(O)c1 | 50µM* | 16µM* | 14% | -28% | -1 | ?
Cc1[nH]n(C(N)=S)c(=O)c1N=Nc1cccc([N+](=O)[O-])c1C | ? | / | 6% | ? | -5 | /
COc1cccc(C(=O)N2c3cc(C)ccc3C(C)(c3ccccc3)CC2(C)C)c1 (stereo unspecified) | -2% | / | 35% | -12% | / | /
COc1ccccc1CN(Cc1c(Cl)cccc1Cl)S(=O)(=O)c1ccc(Br)cc1 | 6% | / | 37% | 14% | / | /
C=CCn1c(-c2cccn(Cc3ccc(Cl)cc3)c2=O)n[nH]c1=S | -9% | ? | 1% | 10µM* | / | 5%
CCOC(=O)[C@H]1[C@H]2COc3ccc(Cl)cc3[C@@H]2N2C(=O)CN(Cc3ccc(Cl)cc3)C(=O)[C@@]12C | 1% | / | 32% | -16% | 14 | -1%
COc1cccc(NC(=O)COC(=O)c2ccc(S(=O)(=O)NCc3ccco3)cc2)c1 | ? | 3% | -28% | 35µM* | -7 | /
Cc1ccc(NC(=O)CSc2nc(-c3cccs3)nc3cc(=O)[nH]n23)cc1C | 50µM* | / | -21% | 79µM* | / | ?
CC(=O)Nc1ccc(NC(=O)c2nc(S(=O)(=O)Cc3ccccc3)ncc2Cl)cc1 | -30% | / | 47% | 0% | 2 | /
SMILES | BAZ2B block | KDM4E inh | HP1b chromo inh | JMJD2A Tudor inh | PI5P4Ka inh | L3MBTL1 block
Cc1cc(C(=O)COC(=O)c2cc(O)c3ccccc3c2O)c(C)n1CC1CCCO1 (stereo unspecified) | 50µM* | 28µM* | 28µM* | 32µM* | ? | ?
CCc1ccc(/C=C2/SC(=S)N(CCC(=O)Nc3cccc(C(=O)O)c3)C2=O)cc1 | 35µM* | / | -4% | 50µM* | 5 | /
c1ccc(-c2ccc(OCCCn3cncn3)cc2)cc1 | 56µM* | ? | ? | -14%[11.4 µM] | 0 | /
O=C1Nc2ccccc2S/C1=C/NCc1ccccc1Cl | ? | 0% | -24% | 50µM* | 1 | 9%
Cc1cccnc1C(NC(=O)C1CCN(Cc2ccc(Oc3ccccc3)cc2)CC1)c1ccccc1 (stereo unspecified) | / | / | / | / | -6 | /
Cc1ccsc1CN1CCC(C(=O)NCc2ccccc2Cl)CC1 | -8% | -4% | ? | 7.9µM* | 2 | 12%
COc1cc(OC)c(Nc2c3c(nc4nc(-c5cccs5)nn24)CCCC3)cc1Cl | 2% | / | 30%[57 µM] | -6% | / | /
COc1ccc(NC(=S)NCCc2ccc(Cl)cc2)c(OC)c1 | ? | 9% | -2% | -35% | -1 | -17%
C[n+]1ccccc1/C=N/O | -14% | 0% | 60% | 35µM*! | 11 | 4%
CCCCn1cc(S(=O)(=O)c2ccc(C)cc2)c(=O)c2cc(F)c(N3CCCCC3)cc21 | -4% | / | 44% | -21% | / | /
Fc1ccc(OCCn2cnc(Cl)c2Cl)cc1 | -31% | -2% | -2% | -25% | -1 | -28%
Cc1c(C(=O)O)cccc1-c1ccc(/C=N/n2cnnc2)o1 | 79µM* | / | -6% | 89µM* | -5 | /
CCC1=NN2C(=N)/C(=C\c3ccc(OCc4cc(=O)n5nc(CC)sc5n4)c(OC)c3)C(=O)N=C2S1 | 79µM* | ? | -36% | ? | -71* | ?
CC1=CC(C)(C)NC(=S)N1C(C)c1ccccc1 (stereo unspecified) | ? | / | 18% | -31% | -2 | /
CN(C)c1ccc(CNC(=O)C2CCN(Cc3cc4ccccc4n3Cc3ccccc3)CC2)cc1 | 3.5µM* | / | -22% | 11µM* | / | /
CCC(C)(C)C1CCC(=NNS(=O)(=O)c2ccc(C)c([N+](=O)[O-])c2)CC1 (stereo unspecified) | -29% | 3% | 39% | 2%[57.1 µM] | 1 | 12%
CCOC(=O)C1C(=O)NC(SCC(=O)Nc2nccs2)=C(C#N)C1c1ccccc1OCC (stereo unspecified) | -35% | -5% | ? | 56µM* | / | -2%
CN1CCN(C2Cc3cc(F)ccc3Sc3ccc(Cl)cc32)CC1 (stereo unspecified) | / | / | 7% | ? | 8 | /
Cc1ccc(S(=O)(=O)/N=C2/NC(=O)/C(=C/c3cc([N+](=O)[O-])ccc3O)S2)cc1 | -29% | / | 16% | -32% | 268 | /
S=c1[nH]nc(-c2ccco2)n1/N=C/c1ccccc1Cl | 1% | 2% | 22% | 32µM* | 0 | -8%
Cc1[nH]nc(N)c1N=Nc1ccc(Br)cc1 | 40µM* | 11% | / | / | / | ?
CC(C)C[C@@H](CN)NC(=O)c1nc[nH]c1C(=O)N[C@@H](C)C(=O)CNC[C@H](C)NC(=O)c1nc[nH]c1C(=O)N[C@@H](C)C(=O)O | / | / | 59% | 50µM* | ? | /
